# Test results as given in PubChem BioAssay AID1452 (National Center for Advancing Translational Sciences (NCATS), 2008).
# In all, about 150,000 compounds went through this assay and about 190 (0.13%) were called active. About 2% were inconclusive and are not listed. Many of the other results were omitted from the sample, so actives are more common in it than they were. Unmarked numbers belong to inactive results. The call rests on the fitted dose curve; in most records, active means well fitted inhibition curve with a large enough effect; inconclusive means small, poorly fitted or top-dose-only effect; inactive means flat fitted curve, though single readings scatter.
# Biological target: Polyunsaturated fatty acid lipoxygenase ALOX12 (Homo sapiens) (UniProt P18054)
# Test: qHTS Assay for Inhibitors of 12-hLO (12-human lipoxygenase); further: nearly all actives have a fitted effect of over 55% in size
# Conditions: purified 12-hLO, xylenol orange hydroperoxide absorbance; series mostly up to 57.1 µM; activity change, negative = inhibition: at the top concentration
# Source text: Assay Provider: Holman, T.R., University of California, Santa Cruz Screening Center PI: Austin, C.P. Screening Center: NIH Chemical Genomics Center [NCGC] Human lipoxygenase 12hLO is a member of the closely related lipoxygenase family of enzymes which catalyze the site-specific oxidation of arachidonic acid to various hormone precursor molecules and as such is a candidate for drug development in a variety of disease areas, such as cancer and inflammation. Inhibition of 12hLO activity was screened by utilizing arachidonic acid as a substrate. The extent of hydroperoxide product formation was measured by a secondary chromogenic reaction in which xylenol orange (XO, Sigma-Aldrich, cat. number 39,818-7) reacts with the ferric ions produced from the reaction between the hydroperoxide and ferrous ions. The Fe(III)-XO complex is characterized with red-shifted absorbance at 560 nm. A purified preparation of human 12hLO was supplied by Professor Ted Holman, University of California, Santa Cruz.
# Assay Protocol: Buffer: 25 mM Hepes pH 7.0, 0.01% Triton X-100. Reagents/Controls: Buffer in columns 3 and 4 as negative control (no enzyme). Substrate solution: 40 uM arachidonic acid (Sigma-Aldrich, St. Louis, MO) final concentration dispensed throughout the plate. Enzyme: 150 nM 12hLO final concentration in columns 1, 2, 5-48. Column 1 is neutral (100% activity). Column 2 contained pin-transferred titration of NDGA (nordihidroguaiaretic acid, Sigma-Aldrich, N 5023, top concentration 20 mM in DMSO, then 1:3 dilution in duplicate). (Dilution factor: 23 nL into 4 uL.) Chromogenic detection reagent (divalent iron/xylenol orange, Fe-XO): 200 uM xylenol orange plus 300 uM ferrous ammonium sulfate prepared freshly in 50 mM sulfuric acid. Assay Steps: Three uL of enzyme were dispensed to 1536-well Greiner black clear bottom plates. Compounds and controls (23 nL) were transferred via Kalypsys PinTool. The plates were incubated for 15 min at room temperature, and then 1 uL of substrate solution was added to start the reaction. After room temperature incubation for 30 minutes, 4 uL of Fe-XO solution was added to each well and the plates were incubated for 30 min. The absorbance at 405 and 573 nm were measured using ViewLux (Perkin-Elmer) High-throughput CCD imager and absorbance protocol settings. The 573-to-405 absorbance ratio was used to compute reaction progress.
# On the % scale 0 is the no-effect control and ±100 the full control effect; potency means the concentration at half of the fitted maximal effect.
# Polyunsaturated fatty acid lipoxygenase ALOX12 (Homo sapiens), sequence (P18054 whole entry, looked up): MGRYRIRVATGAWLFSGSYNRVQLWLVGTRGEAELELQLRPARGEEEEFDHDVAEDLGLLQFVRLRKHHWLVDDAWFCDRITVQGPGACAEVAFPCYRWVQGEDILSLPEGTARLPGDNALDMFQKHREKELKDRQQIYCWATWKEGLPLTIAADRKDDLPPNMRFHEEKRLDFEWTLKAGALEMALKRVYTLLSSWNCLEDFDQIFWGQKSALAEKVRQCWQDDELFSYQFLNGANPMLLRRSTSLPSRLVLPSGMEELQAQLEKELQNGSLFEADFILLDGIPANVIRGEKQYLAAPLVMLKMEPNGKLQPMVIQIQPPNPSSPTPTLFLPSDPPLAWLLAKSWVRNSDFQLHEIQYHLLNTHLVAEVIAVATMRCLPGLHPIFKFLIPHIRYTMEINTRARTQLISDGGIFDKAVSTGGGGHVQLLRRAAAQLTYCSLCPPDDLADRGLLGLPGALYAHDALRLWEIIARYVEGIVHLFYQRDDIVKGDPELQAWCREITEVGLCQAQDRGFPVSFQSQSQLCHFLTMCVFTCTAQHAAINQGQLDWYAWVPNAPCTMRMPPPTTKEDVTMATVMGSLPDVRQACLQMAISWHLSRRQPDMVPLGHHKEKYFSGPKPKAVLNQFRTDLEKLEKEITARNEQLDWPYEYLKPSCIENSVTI
SMILES,"activity change, negative = inhibition",Potency
COc1ccc(-n2c(=S)[nH]c3sc4c(c3c2=O)CCc2ccccc2-4)cc1,1.84%,–
COc1ccc(-c2nnc(SC(=O)N3c4ccccc4Sc4ccccc43)o2)cc1,–,14.1 µM (active)
Cc1nc2ccccc2c(=O)n1CCCn1ccnc1,-0.99%,–
COCOc1cc(OC)ccc1C(=O)/C=C/c1ccc([N+](=O)[O-])cc1,2.11%,–
COc1ccc(-c2nnc(SC(C)C#N)o2)cc1 (stereo not given),-9.79%,–
O=[N+]([O-])c1ccccc1SNc1ccccn1,2.54%,–
CCCCC(CC(C)O)c1n[nH]c(=S)n1-c1ccccc1 (stereo not given),2.18%,–
C[C@H]1Cc2c(-c3ccccc3)nc3c(c2CO1)CN(C(=O)C1CC1)CC3,2.53% [at 11.4 µM],–
Cc1cccc(N2CCN(C(=O)/C=C/c3ccco3)CC2)c1C,-3.72%,–
COc1ccc(Br)cc1C(=O)NC(=S)Nc1cc(-c2nc3ccccc3[nH]2)ccc1C,-4.68%,–
COC(=O)C1=C(C(=O)OC)[C@@H]2N(C)c3ccccc3[C@@]23C[C@@H](C(=O)OC)N(S(=O)(=O)c2ccc(Br)cc2)C3=N1,2.4% [at 11.4 µM],–
O=C1OCCN1C(=O)[C@H]1[C@H](c2ccc(F)cc2)C(c2ccccc2)=NN1c1ccc(Br)cc1,-8.73% [at 0.00818 µM],–
COc1cc(OC)c2c(c1)OC(=O)CC2c1cc(OC)c(OC)c(OC)c1 (stereo not given),-5.58% [at 0.00818 µM],–
CC(Nc1oc(-c2ccccc2)nc1-c1ccccc1)c1ccccc1 (stereo not given),inactive,–
COC(=O)C1=C(C(=O)OC)[C@@H]2N(C)c3ccccc3[C@@]23C[C@@H](C(=O)OC)N(S(=O)(=O)c2cccs2)C3=N1,-1.35% [at 11.4 µM],–
C=CCN1c2ccccc2[C@]23C[C@@H](C(=O)OC)N(S(=O)(=O)c4ccc([N+](=O)[O-])cc4)C2=NC(C(=O)OC)=C(C(=O)OC)[C@H]13,-1.48% [at 11.4 µM],–
CC(=O)NNC1=Nc2ccccc2N(C)C(C)C1 (stereo not given),1.24%,–
C=C1C2C[C@H](O)C(C)(C)[C@@]2(O)[C@H](O)C[C@]23C[C@@](C)(O)[C@H](CC[C@H]12)[C@H]3O (stereo not given in full),-0.156%,–
COc1ccc(-c2nc3c(c4c2C[C@H](c2ccccc2)OC4)CN(C(=O)c2ccco2)CC3)c(C)c1,3.56% [at 11.4 µM],–
O=C(CSc1ccccc1)Nc1nnc(/C=C/c2ccccc2)s1,2.65%,–
COC(=O)CC1c2ccccc2C(Cc2ccc(OC)cc2)=C(C)N1C(=O)OC (stereo not given),2.48% [at 11.4 µM],–
CCOC(=O)C1C/C(=C\C(C)=O)c2cccc(C(F)(F)F)c2O1 (stereo not given),-1.22% [at 0.00818 µM],–
O=C1OCCN1C(=O)[C@H]1[C@H](c2ccc(Cl)cc2)C(c2cccc(Cl)c2)=NN1c1ccc(Br)cc1,-6.33% [at 0.00818 µM],–

SMILES,"activity change, negative = inhibition",Potency
COCCCNC(=S)NC(=O)c1ccccc1,-6.12%,–
O=C1OCCN1C(=O)[C@H]1[C@H](c2ccccc2)C(c2ccc(F)cc2)=NN1c1ccccc1,-8.19% [at 0.00818 µM],–
CCCN=C1NC(=O)C(CC(=O)NCCc2ccc(OC)c(OC)c2)S1 (stereo not given),-0.962%,–
O=C(O)CC(Cc1ccccc1)C(=O)Nc1ccc([N+](=O)[O-])cc1 (stereo not given),-0.203%,–
Cc1ccc(NC(=O)Cn2nc(C)c3ccccc3c2=O)c(C)c1,2.12%,–
CC1=C(/C=C/C(C)=C/C=C/C(C)=C/C=C/C=C(C)/C=C/C=C(C)/C=C/C(=O)[C@]2(C)C[C@@H](O)CC2(C)C)C(C)(C)C[C@H](O)C1,-3.45% [at 0.00818 µM],–
NNc1nnc(NN)c2ccccc12,-2.71% [at 0.00818 µM],–
COc1cc2c(cc1NC(=O)COC(=O)/C=C/c1ccccc1)oc1ccccc12,0.678%,–
CCCCC/C=C\C[C@H](O)/C=C/C=C/C=C/[C@@H](O)CCCC(=O)O,4.92%,–
CC(=O)c1c(O)cc2n(c1=O)-c1ccc(Cl)cc1C2(C)C,5.14%,–
COC(=O)C1(C(C)=O)CC2=CC[C@H]3C(=O)N(c4ccccc4)C(=O)[C@H]3[C@@H]2Cc2ccccc2[C@@H]1C[N+](=O)[O-] (stereo not given in full),0.0255%,–
COc1ccc(C2NC(=S)NC3=C2CCc2ccccc23)cc1OC (stereo not given),-17.3%,–
COC(=O)c1c(NC(=O)COC(=O)[C@@H](NS(=O)(=O)c2ccccc2)C(C)C)sc2c1CCC2,-1.84%,–
CC(=O)Nc1ccc(S(=O)(=O)NCC(=O)OCc2cc(=O)oc3ccc4ccccc4c23)cc1,1.72%,–
COC(=O)/C(C#N)=C/c1occc1C,-1.5%,–
O=c1cc(CN2CCN(S(=O)(=O)/C=C/c3ccccc3)CC2)c2ccc(O)cc2o1,-3.24%,–
O=C(O)c1ccc(N=NN2CCOCC2)cc1,-1.99%,–
CC(C)Oc1ccc(CCc2n[nH]c(=S)n2Cc2ccccc2)cc1,–,31.6 µM (active)
COc1ccccc1OCC(=O)OCn1c(SC)nnc(C)c1=O,-0.32%,–
CCOc1ccc2nc(C(=O)N3CCCC(C)C3)sc2c1 (stereo not given),0.738%,–
COc1ccc(-c2c(C)cc3oc(=O)cc(-c4ccccc4)c3c2C)cc1C=O,-1.15% [at 0.00818 µM],–
CCOC(=O)c1cnc2ccc(F)cc2c1Nc1ccc2c(c1)OCCO2,-1.08%,–
